Measured values published in PubChem BioAssay (NCATS).
Records with an inconclusive call do not appear. Where a call stands in place of a potency, no number is given. The source made the active and inactive calls. Calls follow the shape of the dose curve; as a rule, active = well fitted inhibition curve with a large enough effect; inconclusive = small, poorly fitted or top-dose-only effect; inactive = flat fitted curve, though single readings scatter.

What follows are molecules tested on CP185 (assay: qHTS profiling for inhibitors of Plasmodium falciparum proliferation (AID 504749; also: nearly all actives have a fitted effect of over 60% in size)). Settings: P. falciparum in erythrocytes, SYBR Green DNA, 72 h; series mostly up to 28.7 µM.
Procedure, shortened: (§1)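 Fluorescence of SYBR Green-bound parasite DNA, read at 485/535 nm, served as the growth measure. Infected erythrocytes were cultured with compound 72 h; artemisinin (0.29 uM) and DMSO wells defined the normalization range.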
Potency is read from the fitted curve at half-maximal effect.

Q: With Cc1c(C)c2c(c(C)c1O)CCC(C)(COc1ccc(CC3SC(=O)NC3=O)cc1)O2 (centres undefined) as the molecule, how does the Potency read?
A: inactive

Q: How did the Potency turn out when N[C@@H]1CONC1=O was run?
A: inactive

Q: How did the Potency turn out when O=c1[nH]cnc2[nH]ncc12 was run?
A: inactive

Q: Which Potency does the source give for CC(C[N+](C)(C)C)OC(N)=O (centres undefined) here?
A: inactive

Q: With Cc1[nH]c(=O)c(C#N)cc1-c1ccncc1 as the molecule, how does the Potency read?
A: inactive

Q: Which Potency does the source give for C1COC(NC(C2CC2)C2CC2)=N1 here?
A: inactive

Q: For O=NN(CCCl)C(=O)NCCCl, which Potency is on record?
A: inactive

Q: With C#Cc1cccc(Nc2ncnc3cc(OCCOC)c(OCCOC)cc23)c1 as the molecule, how does the Potency read?
A: inactive

Q: For NS(=O)(=O)c1cc2c(cc1Cl)NC=NS2(=O)=O, which Potency is on record?
A: inactive

Q: Which Potency does the source give for CC(c1cc2ccccc2s1)N(O)C(N)=O (centres undefined) here?
A: inactive

Q: How did the Potency turn out when NCCCC(N)(C(=O)O)C(F)F (centres undefined) was run?
A: inactive

Q: Which Potency does the source give for CNC[C@H](O)c1cccc(O)c1 here?
A: inactive

Q: For CC(C)C[C@H](NC(=O)[C@@H](O)[C@H](N)Cc1ccccc1)C(=O)O, which Potency is on record?
A: 11.2 µM (active)

Q: Which Potency does the source give for CCCCNc1cc(C(=O)O)cc(S(N)(=O)=O)c1Oc1ccccc1 here?
A: inactive

Q: For NCCc1ccc(O)c(O)c1, which Potency is on record?
A: inactive

Q: How did the Potency turn out when NC[C@H](O)c1ccc(O)c(O)c1 was run?
A: inactive

Q: Which Potency does the source give for Nc1nc2c(ncn2COCCO)c(=O)[nH]1 here?
A: inactive

Q: With CCc1ccc(CCOc2ccc(CC3SC(=O)NC3=O)cc2)nc1 (centres undefined) as the molecule, how does the Potency read?
A: inactive

What follows are molecules tested on CP191 in the same assay as above. Settings: P. falciparum in erythrocytes, SYBR Green DNA, 72 h; series mostly up to 28.7 µM.
Procedure, shortened: as §1

Q: N[C@@H]1CONC1=O was tested. Which Potency did it give?
A: inactive

Q: For O=c1[nH]cnc2[nH]ncc12, which Potency is on record?
A: inactive

Q: CC(C[N+](C)(C)C)OC(N)=O (centres undefined) was tested. Which Potency did it give?
A: inactive

Q: With Cc1[nH]c(=O)c(C#N)cc1-c1ccncc1 as the molecule, how does the Potency read?
A: inactive

Q: O=NN(CCCl)C(=O)NCCCl was tested. Which Potency did it give?
A: inactive

Q: With NS(=O)(=O)c1cc2c(cc1Cl)NC=NS2(=O)=O as the molecule, how does the Potency read?
A: inactive

Q: How did the Potency turn out when CC(c1cc2ccccc2s1)N(O)C(N)=O (centres undefined) was run?
A: inactive

Q: NCCCC(N)(C(=O)O)C(F)F (centres undefined) was tested. Which Potency did it give?
A: inactive

Q: Which Potency does the source give for CNC[C@H](O)c1cccc(O)c1 here?
A: inactive

Q: With CC(C)C[C@H](NC(=O)[C@@H](O)[C@H](N)Cc1ccccc1)C(=O)O as the molecule, how does the Potency read?
A: 5.01 µM (active)

Q: CCCCNc1cc(C(=O)O)cc(S(N)(=O)=O)c1Oc1ccccc1 was tested. Which Potency did it give?
A: inactive

Q: Which Potency does the source give for O=C1CCc2cc(OCCCCc3nnnn3C3CCCCC3)ccc2N1 here?
A: inactive

Q: NCCc1ccc(O)c(O)c1 was tested. Which Potency did it give?
A: inactive

Q: For NC[C@H](O)c1ccc(O)c(O)c1, which Potency is on record?
A: inactive

Q: Which Potency does the source give for Nc1nc2c(ncn2COCCO)c(=O)[nH]1 here?
A: inactive

Q: CCc1ccc(CCOc2ccc(CC3SC(=O)NC3=O)cc2)nc1 (centres undefined) was tested. Which Potency did it give?
A: inactive
